Test results reported in PubChem BioAssay (EPA / NIEHS).
Activity calls are given as the source filed them. Rule for the calls: active = hit-call score of the fitted dose curve at least 0.9, where 1 is the maximum; inactive = score below 0.9.

Tests used:
[1] = APR_HepG2_NuclearSize_72hr: Apredica 72-hour HepG2 Assay for Nuclear Size (AID 2282925); conditions: high-content imaging, actives raise or lower the signal
Procedure, shortened: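 Nuclear size was read by high-content imaging of Hoechst 33342 stain after formaldehyde fixation. Compounds ran 72 h on HepG2 at 0.39 to 200 uM, with final DMSO 0.5% v/v. Curves fitted both directions relative to DMSO control.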

[2] = ATG_CRE_CIS: Attagene CIS-FACTORIAL HepG2 Assay for human cAMP Responsive Element (CRE) binding protein 3 (AID 2282926); conditions: HepG2 CRE cis-reporter, Attagene multiplexed mRNA; actives raise or lower the signal
Procedure, shortened: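 Liver-derived HepG2, transfected with a CRE-containing reporter panel, exposed 24 h; transcript levels sized and quantified by capillary electrophoresis of labelled amplicons; signal changes either way referenced to vehicle.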

[3] = target: CCAAT/enhancer-binding protein beta (Homo sapiens) (UniProt P17676); experiment: ATG_C_EBP_CIS: Attagene CIS-FACTORIAL HepG2 Assay for human CCAAT/Enhancer Binding Protein (C/EBP) beta (AID 2282927); conditions: HepG2 Attagene cis-factorial transcription factor reporter; actives raise or lower the signal
Procedure, shortened: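 Changes in reporter mRNA, rather than exogenous chimeric receptor activity, reflect native C/EBP signalling in transfected HepG2 cells dosed for 24 h; transcripts are detected by RT-PCR and capillary electrophoresis.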

[4] = ATG_CMV_CIS: Attagene CIS-FACTORIAL HepG2 Assay for human CMV (Internal Marker) (AID 2282928); conditions: HepG2 CMV promoter reporter, transcription factor profiling; actives raise or lower the signal;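 note: endpoint acts as a background internal control marker rather than a target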
Procedure, shortened: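 Readout: fluorescent reporter cDNA fragments separated by capillary electrophoresis after RT-PCR and HpaI cut. Cells: HepG2 carrying transfected cis-promoter reporter constructs, dosed 24 h. Endpoint serves as background internal-marker control, fit bidirectionally versus DMSO.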

[5] = ATG_DR4_LXR_CIS: Attagene CIS-FACTORIAL HepG2 Assay for human Liver X Receptor (LXR), DR4 submotif (AID 2282929); conditions: HepG2 Attagene DR4 cis-reporter, mRNA transcription; actives raise or lower the signal
Procedure, shortened: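 After transient transfection with multiplexed cis-promoter reporter units, HepG2 cells received test chemicals for 24 h. Reporter mRNA induction, detected by fluorescence after RT-PCR and capillary electrophoresis, was scored relative to DMSO.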

[6] = ATG_AP_1_CIS: Attagene CIS-FACTORIAL HepG2 Assay for human Activator Protein 1 (AP-1) (AID 2282931); conditions: HepG2 Attagene cis-factorial AP-1 reporter mRNA; actives raise or lower the signal
Procedure, shortened: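 After 24 h incubation with test chemical, RNA from transfected HepG2 cells was reverse-transcribed, amplified, fluorescently labelled and digested before capillary electrophoresis. Reporters were driven by cis-regulatory promoters; activity fitted bidirectionally versus DMSO.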

[7] = ATG_AP_2_CIS: Attagene CIS-FACTORIAL HepG2 Assay for human Activator Protein 2 (AP-2) (AID 2282932); conditions: HepG2 AP-2 cis-reporter, Attagene transcription factor profiling; actives raise or lower the signal
Procedure, shortened: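 Endogenous transcription factor activity is reported through transfected multiplex reporter constructs in HepG2, after 24 h of compound exposure. Transcripts were quantified by RT-PCR and capillary electrophoresis of fluorescent fragments. Bidirectional fit against DMSO.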

[8] = ATG_BRE_CIS: Attagene CIS-FACTORIAL HepG2 Assay for human Bone Morphogenetic Protein (BMP) Response Element (BRE) (AID 2282933); conditions: HepG2 BMP response element reporter, Attagene transcription factor profiling; actives raise or lower the signal
Procedure, shortened: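 HepG2 cells transiently transfected with CIS reporter units (endogenous TF activity, BMP response element), dosed 24 h. Reporter mRNA quantified by RT-PCR, fluorescent labelling and capillary electrophoresis; bidirectional fit vs DMSO baseline.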

[9] = target: Retinoic acid receptor alpha (Homo sapiens) (UniProt P10276); experiment: ATG_DR5_RAR_CIS: Attagene CIS-FACTORIAL HepG2 Assay for human Retinoic Acid Receptor Alpha (RARE), DR5 submotif (AID 2282934); conditions: HepG2 Attagene cis-factorial RARE DR5 reporter, mRNA; actives raise or lower the signal
Procedure, shortened: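 HepG2, transient cis-reporter transfection, 24 h exposure. mRNA readout: RT-PCR, FAM label, HpaI cut, capillary electrophoresis. DMSO baseline, gain/loss fitting.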

[10] = target: Transcription factor E2F1 (Homo sapiens) (UniProt Q01094); experiment: ATG_E2F_CIS: Attagene CIS-FACTORIAL HepG2 Assay for human E2F Transcription Factor 1 (AID 2282935); conditions: HepG2 Attagene cis-reporter, E2F reporter RNA transcripts; actives raise or lower the signal
Procedure, shortened: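 Gain or loss of reporter transcript, fitted against DMSO, reflects E2F1-driven transcription. Transiently transfected HepG2 dosed 24 h before RNA isolation. Quantified by fluorescent RT-PCR products separated by capillary electrophoresis.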

[11] = ATG_E_Box_CIS: Attagene CIS-FACTORIAL HepG2 Assay for human Enhancer Box (E-box) (AID 2282936); conditions: HepG2 E-box cis-reporter transcription, actives raise or lower the signal
Procedure, shortened: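 E-box-driven reporter transcripts measured in transiently transfected HepG2 after 24 h exposure: RNA reverse-transcribed, PCR-amplified, fluorescently labelled, digested and resolved by capillary electrophoresis. Gain or loss relative to DMSO.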

[12] = ATG_M_61_CIS: Attagene CIS-FACTORIAL HepG2 Assay for M61 Transcription Factor (Internal Marker) (AID 2282937); conditions: HepG2 Attagene CIS-FACTORIAL M61 internal marker reporter; actives raise or lower the signal
Procedure, shortened: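 Using transiently transfected HepG2 liver cells, reporter transcript levels were assessed 24 h post-dosing by RT-PCR and capillary electrophoresis. Changes in either direction were fitted relative to DMSO controls.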

[13] = ATG_M_19_CIS: Attagene CIS-FACTORIAL HepG2 Assay for M19 Transcription Factor (Internal Marker) (AID 2282939); conditions: HepG2 Attagene CIS-FACTORIAL M19 internal marker reporter; actives raise or lower the signal
Procedure, shortened: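 HepG2 cells transiently transfected with cis-regulated multiplexed reporter units, dosed 24 h. Reporter mRNA quantified by RT-PCR and capillary electrophoresis; internal background marker fitted bidirectionally versus DMSO.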

[14] = ATG_ERE_CIS: Attagene CIS-FACTORIAL HepG2 Assay for Estrogen Response Element (ERE) (AID 2282940); conditions: HepG2 ERE cis-reporter, Attagene RNA transcript; actives raise or lower the signal
Procedure, shortened: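 HepG2 cells transiently transfected with multiplexed cis-element reporter units, measuring endogenous transcription factor activity; ERE reporter mRNA quantified after 24 h exposure by RT-PCR, fluorescent labelling, HpaI digestion and capillary electrophoresis. Bidirectional change versus DMSO.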

[15] = ATG_Ets_CIS: Attagene CIS-FACTORIAL HepG2 Assay for human Erythroblast Transformation Specific (ETS) (AID 2282941); conditions: HepG2 ETS cis-reporter transcription, actives raise or lower the signal
Procedure, shortened: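 RT-PCR/capillary electrophoresis fluorescence read-out of reporter mRNA; HepG2 transient multi-reporter transfection; 24 h compound exposure; gain or loss of signal fitted bidirectionally relative to DMSO.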

[16] = ATG_FoxO_CIS: Attagene CIS-FACTORIAL HepG2 Assay for human Forkhead box O (FoxO) (AID 2282943); conditions: HepG2 Attagene cis-reporter, FoxO element, mRNA; actives raise or lower the signal
Procedure, shortened: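 Human hepatoma HepG2 cells carry transiently introduced reporter transcription units controlled by cis promoter elements. Chemical treatment lasted 24 h, and mRNA signal was compared with DMSO.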

[17] = ATG_GATA_CIS: Attagene CIS-FACTORIAL HepG2 Assay for human GATA Binding Protein (AID 2282944); conditions: HepG2 GATA cis-element reporter, Attagene multiplex mRNA; actives raise or lower the signal
Procedure, shortened: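 HepG2 cells transiently transfected with multiplexed cis-element reporter units measure endogenous GATA activity; after 24 h compound exposure, reporter mRNA quantified by RT-PCR and capillary electrophoresis. Changes fitted in both directions vs DMSO.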

[18] = target: Aryl hydrocarbon receptor (Homo sapiens) (UniProt P35869); experiment: ATG_Ahr_CIS: Attagene CIS-FACTORIAL HepG2 Assay for human Aryl Hydrocarbon Receptor (Ahr) (AID 2282930); conditions: HepG2 AhR cis-factorial reporter transcription; actives raise or lower the signal
Procedure, shortened: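 HepG2, transient MRTU (cis) transfection, 24 h exposure. RNA → cDNA → PCR → 6-FAM primer extension → HpaI 2 h 37 C → CE. Fit: bidirectional, DMSO baseline.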

[19] = ATG_EGR_CIS: Attagene CIS-FACTORIAL HepG2 Assay for human Early Growth Response 1 (EGR1) (AID 2282938); conditions: HepG2 Attagene CIS-FACTORIAL EGR reporter mRNA; actives raise or lower the signal
Procedure, shortened: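 Fluorescent capillary-electrophoresis signal of reporter cDNA fragments serves as read-out. HepG2 cells bear transiently transfected cis-promoter reporter units and are exposed 24 h; gain- or loss-of-signal is fitted against DMSO.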

[20] = target: Hepatocyte nuclear factor 3-beta (Homo sapiens) (UniProt Q9Y261); experiment: ATG_FoxA2_CIS: Attagene CIS-FACTORIAL HepG2 Assay for human Forkhead box A2 (FOXA2) (AID 2282942); conditions: HepG2 cis-reporter transcription factor activity, 24 h; actives raise or lower the signal
Procedure, shortened: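 Fluorescence signal of reporter cDNA fragments, separated by capillary electrophoresis, reflects endogenous transcription factor activity in transfected HepG2 after 24 h. Both increases and decreases fitted against DMSO.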

Measured: AC50

Retinoic acid receptor alpha (Homo sapiens), sequence (P10276 whole entry, looked up): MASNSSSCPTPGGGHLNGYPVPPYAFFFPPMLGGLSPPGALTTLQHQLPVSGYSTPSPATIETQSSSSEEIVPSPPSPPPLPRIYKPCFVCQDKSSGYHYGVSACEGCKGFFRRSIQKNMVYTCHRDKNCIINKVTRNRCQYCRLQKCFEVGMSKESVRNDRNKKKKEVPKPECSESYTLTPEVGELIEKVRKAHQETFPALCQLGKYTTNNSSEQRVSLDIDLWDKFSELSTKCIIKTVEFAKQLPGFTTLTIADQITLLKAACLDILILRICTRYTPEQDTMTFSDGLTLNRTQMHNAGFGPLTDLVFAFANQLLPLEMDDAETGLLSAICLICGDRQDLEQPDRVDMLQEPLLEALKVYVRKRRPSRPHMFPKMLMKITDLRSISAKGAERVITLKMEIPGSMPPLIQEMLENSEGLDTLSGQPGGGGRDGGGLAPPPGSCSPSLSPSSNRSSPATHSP
Hepatocyte nuclear factor 3-beta (Homo sapiens), sequence (Q9Y261 whole entry, looked up, the tested form may be a part): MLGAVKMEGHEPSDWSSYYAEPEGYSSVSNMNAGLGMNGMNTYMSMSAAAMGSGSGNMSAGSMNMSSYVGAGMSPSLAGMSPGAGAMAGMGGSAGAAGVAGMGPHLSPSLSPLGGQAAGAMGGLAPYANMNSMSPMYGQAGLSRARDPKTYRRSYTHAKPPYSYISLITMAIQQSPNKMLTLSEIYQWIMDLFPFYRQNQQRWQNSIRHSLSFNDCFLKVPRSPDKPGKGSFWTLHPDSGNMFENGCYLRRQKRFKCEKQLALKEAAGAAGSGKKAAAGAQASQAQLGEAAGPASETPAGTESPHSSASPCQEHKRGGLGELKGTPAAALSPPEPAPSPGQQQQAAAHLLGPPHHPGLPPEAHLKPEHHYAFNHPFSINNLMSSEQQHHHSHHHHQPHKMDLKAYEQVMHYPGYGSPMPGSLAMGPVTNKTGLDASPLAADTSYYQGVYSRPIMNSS
CCAAT/enhancer-binding protein beta (Homo sapiens), sequence (P17676 whole entry, looked up): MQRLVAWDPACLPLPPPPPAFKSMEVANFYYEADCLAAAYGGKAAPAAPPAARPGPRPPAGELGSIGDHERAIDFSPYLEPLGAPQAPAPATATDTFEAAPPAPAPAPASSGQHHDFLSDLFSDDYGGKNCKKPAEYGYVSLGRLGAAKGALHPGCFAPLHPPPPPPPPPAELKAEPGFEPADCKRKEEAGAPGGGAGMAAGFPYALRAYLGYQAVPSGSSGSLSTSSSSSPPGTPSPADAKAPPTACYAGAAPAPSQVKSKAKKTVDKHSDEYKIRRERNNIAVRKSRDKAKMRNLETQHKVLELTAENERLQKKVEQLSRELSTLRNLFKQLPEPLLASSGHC
Transcription factor E2F1 (Homo sapiens), sequence (Q01094 whole entry, looked up): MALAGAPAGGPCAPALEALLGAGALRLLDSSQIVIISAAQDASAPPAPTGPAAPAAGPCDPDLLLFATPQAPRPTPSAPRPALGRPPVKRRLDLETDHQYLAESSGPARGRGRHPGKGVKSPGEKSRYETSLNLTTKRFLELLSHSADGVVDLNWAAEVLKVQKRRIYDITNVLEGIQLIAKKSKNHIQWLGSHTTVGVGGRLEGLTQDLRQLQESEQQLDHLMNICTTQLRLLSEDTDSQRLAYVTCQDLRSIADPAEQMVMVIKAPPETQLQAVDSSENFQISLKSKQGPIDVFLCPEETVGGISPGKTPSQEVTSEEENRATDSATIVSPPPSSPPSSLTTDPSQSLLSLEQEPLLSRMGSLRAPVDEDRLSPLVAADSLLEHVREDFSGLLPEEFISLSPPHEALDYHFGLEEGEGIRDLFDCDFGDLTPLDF
Aryl hydrocarbon receptor (Homo sapiens), sequence (P35869 whole entry, looked up): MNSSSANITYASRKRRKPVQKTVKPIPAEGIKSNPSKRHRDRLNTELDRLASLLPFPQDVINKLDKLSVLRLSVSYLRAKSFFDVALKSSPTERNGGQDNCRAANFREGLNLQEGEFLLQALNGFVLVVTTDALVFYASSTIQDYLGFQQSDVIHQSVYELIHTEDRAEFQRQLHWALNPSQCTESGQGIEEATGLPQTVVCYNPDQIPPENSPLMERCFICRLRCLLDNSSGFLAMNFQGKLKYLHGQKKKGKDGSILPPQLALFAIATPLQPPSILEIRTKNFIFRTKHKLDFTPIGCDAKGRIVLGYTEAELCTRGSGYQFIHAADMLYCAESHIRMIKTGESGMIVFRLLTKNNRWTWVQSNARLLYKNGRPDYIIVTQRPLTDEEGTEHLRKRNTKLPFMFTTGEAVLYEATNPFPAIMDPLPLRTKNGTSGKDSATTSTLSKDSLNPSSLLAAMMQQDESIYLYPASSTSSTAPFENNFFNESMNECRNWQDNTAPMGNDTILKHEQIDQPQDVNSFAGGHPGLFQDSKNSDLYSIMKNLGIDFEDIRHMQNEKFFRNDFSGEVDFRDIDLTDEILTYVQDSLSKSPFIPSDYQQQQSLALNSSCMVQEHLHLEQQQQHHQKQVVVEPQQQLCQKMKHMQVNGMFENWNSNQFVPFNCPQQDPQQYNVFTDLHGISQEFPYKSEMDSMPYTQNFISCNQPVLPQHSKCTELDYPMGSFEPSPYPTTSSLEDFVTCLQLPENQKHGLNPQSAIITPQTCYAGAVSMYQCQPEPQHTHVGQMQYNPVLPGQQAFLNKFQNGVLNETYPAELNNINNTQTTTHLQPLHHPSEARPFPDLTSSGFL

CCCCC(CC)C(=O)OCCOCCOCCOC(=O)C(CC)CCCC (stereo unspecified)
active: [5] 160 µM
not listed: [18] | [19] | [20]
inactive: all other assays above

CC[C@H](C)C(=O)O[C@H]1C[C@H](O)C=C2C=C[C@H](C)[C@H](CC[C@@H](O)C[C@@H](O)CC(=O)O)[C@H]21
active: [18] 68.4 µM
inactive: all other assays above

O=C(NO)C1(NS(=O)(=O)c2ccc(Oc3ccc(F)cc3)cc2)CCOCC1
not listed: [19]
inactive: all other assays above

CCCCCCCCCCCCCCCCOS(=O)(=O)O
active: [5] 24.5 µM | [6] 28.5 µM | [11] 25.8 µM
not listed: [9] | [16] | [19] | [20]
inactive: all other assays above

CCc1ccc(O)c(C(C)(C)C)c1
active: [4] 43 µM | [6] 43.7 µM
not listed: [9] | [19]
inactive: all other assays above

CC(=O)c1ccccc1
not listed: [9] | [19]
inactive: all other assays above

O=C(O)c1cccc(C[C@@H]2COc3ccc(OCc4nc5cc(F)ccc5s4)cc3[C@@H]2O)c1
active: [5] 100 µM | [6] 158 µM | [7] 167 µM | [11] 66.9 µM
not listed: [9] | [16]
inactive: all other assays above
